The sample as a whole holds a higher share of hits than the screen did.
Pf Dd2 growth: blocks in vitro growth of P. falciparum Dd2 | Potency, µM (top dose mostly 28.9 µM), for inactives: at the top dose activity, negative = inhibition, actives largely listed as inhibitors | P. falciparum Dd2 growth, SYBR Green, 72 h | AID 1347417 | 120,000 compounds, 4.3% hits; active = well fitted inhibition curve with a large enough effect;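 also: plate controls were DMSO vehicle for no effect and reference drug for full effect; nearly all actives have a fitted effect of over 65% in size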
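Infected erythrocytes (Dd2, 0.3% parasitemia, 2.5% hematocrit final) are added to compound in RPMI-1640/Albumax II medium, grown 72 h at 37C in low oxygen, then lysed with saponin/Triton-X containing SYBR Green and read by fluorescence.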
Active calls of the source: *; i = inactive; [ ] = another dose, or the depositor's remark. Potency is read from the fitted curve at half-maximal effect.

SMILES	Pf Dd2 growth
COC(=O)[C@@H]1Cc2ncn(Cc3ccc(OC)cc3)c2CN1C(=O)c1cccs1	i
CCN1C(=O)CCN(C(=O)c2cnc(C)cn2)CC12CCOCC2	21.6%
Cc1ccc(NC(=O)N2CCC(CCNC(=O)C3CC3)CC2)cc1F	i
Cc1ccc(NC(=O)CN2CCSc3ccc(S(=O)(=O)N4CCCC4)cc32)cc1	7.94µM*
COc1ccc(NC(=O)N2CC(C(=O)N(C)C)C3(CCOCC3)C2)c(C)c1 (stereo not given)	18.3%
O=C(NC1C[C@H]2CC[C@@H](C1)N2C(=O)COc1ccc(Cl)cc1)c1ccncc1 (stereo not given in full)	-14.9%
COc1ccc(NC(=O)CSc2c3c(nc4ccccc24)CCC3)cc1Cl	50.8%
O=C1CCC2(CCN(C(=O)C3CCOCC3)CC2)CN1CCc1ccncc1	-2.5%
CC(C)c1nc2nccc(-c3ccsc3)n2n1	-9.0%
Cn1c(C(=O)N2CCNc3cnc(Nc4cccc(C(F)(F)F)c4)nc3C2)cc2ccccc21	-5.2%
C#CCOc1c(Br)cc(C2C(C(=O)OC)=C(C)NC3=C2C(=O)c2ccccc23)cc1OCC (stereo not given)	i
O=C(NCc1cccnc1)c1ccc(-c2ccc(N3CCSCC3)nc2)cc1	i
COCC(=O)NC[C@H]1CCN(C2CCSCC2)C[C@H]1N(C)C	i
COCCn1ncc(N2CCCC(CC(=O)NCCN3CCOCC3)C2)cc1=O (stereo not given)	31.0%
COc1ccc(CC(=O)N2[C@@H]3CC[C@H]2CC(NC(=O)c2ccncc2)C3)cc1 (stereo not given in full)	-26.8%
O=C1NCc2ccccc2CC12CCCN2C/C=C/c1ccccc1 (stereo not given)	-25.3%
CC(C)C(NC(=O)C1CCN(C(=O)C2CC2)CC1)c1nccn1C (stereo not given)	-0.4%
CC(C)n1cc(CN2CC[C@@H](c3ccc4ccccc4c3)[C@H](O)C2)cn1	10µM*
O=C(CCc1ccccc1)Nc1ccc([C@@H](O)[C@H]2COCC(=O)N2Cc2ccncc2)cc1	i
COc1ccc(F)c(F)c1CN1CCC2(CCNCC2)C1	-23.3%
COc1cc(Cl)c(C)cc1NC(=O)Cn1cc(S(=O)(=O)N2CCN(c3ccccc3F)CC2)c2ccccc2c1=O	11.2µM*
O=C(Nc1ccc2nc(SCCOc3ccccc3)sc2c1)c1cccs1	3.16µM*
Cc1noc(C)c1S(=O)(=O)N1CCCC(Cc2nncn2C(C)C)C1 (stereo not given)	-2.8%
CC(=O)Nc1ccc2nc(SCCOc3ccccc3Cl)sc2c1	i
COCCNC(=O)C1COC2(CCN(C(=O)c3cccc(OC)c3)CC2)N1C(=O)c1ccc(F)cc1 (stereo not given)	-26.2%
SMILES	Pf Dd2 growth
CCOC(=O)c1c(C)[nH]c(C)c1S(=O)(=O)N1CCCC(C(=O)Nc2cccc(C)n2)C1 (stereo not given)	-5.4%
COc1ccc(NC(=O)c2c(NC(=O)COc3ccccc3)sc3c2CCC(C)C3)cc1 (stereo not given)	7.9%
COc1ccc(Cl)cc1NC(=O)Cn1nnc(C(=O)NCc2cccs2)c1N	1.6%
CN1[C@@H](CCC(=O)N2CCc3ccccc32)CNC(=O)[C@@H]2[C@H]1CCN2Cc1ccccc1	i
COc1cccc(CN2CCn3c(nn(-c4ccncc4)c3=O)C2)c1	-5.6%
CSc1ccc(NC(=O)c2cc3c(s2)CN(C2CC2)C3)cc1	10µM*
COc1ccc(-c2cc(-c3c(C)noc3C)c3cncn3c2)cc1OC	7.08µM*
COc1ccc(Cl)cc1NC(=O)CCC1CCCN(C(=O)CCc2scnc2C)C1 (stereo not given)	-23.3%
CCCN1CCN(CCCNC(=O)c2ccc3c(c2)sc2nc(-c4ccc(OC)cc4)cn23)CC1	1µM*
CCc1ccc(-c2cn3c(n2)sc2cc(C(=O)NCCCc4ccccc4)ccc23)cc1	i
CN(Cc1ccc(N2CCNC2=O)cc1)CC1CCCN(CCc2ccc(F)cc2)C1 (stereo not given)	12.6µM*
CNC(=O)CCn1ncc2cc(OC3CCc4cccc(-c5ccnn5C)c43)ccc21 (stereo not given)	i
CCOc1ccc(C(=O)c2cn(Cc3ccccc3OC)c3cc4c(cc3c2=O)OCCO4)cc1	-13.2%
CCN(CC)CCNC(=O)C1CCCN(c2ncnc3onc(C)c23)C1 (stereo not given)	-8.6%
Cc1ccc(C(=O)N2CCC3(CC2)CC(N(Cc2ccccc2)C2CC2)CCO3)cc1 (stereo not given)	i
COC[C@H]1CCCN1[C@@H]1[C@H](O)[C@H](CO)O[C@@H]1CNS(=O)(=O)c1cccs1	-13.3%
CO[C@H]1C(=O)N(C(C)C)[C@H]1C1CCN(S(C)(=O)=O)CC1	-1.4%
COc1ccc(CN2C(=O)[C@@H]3C[C@@H](O)CN3C3(CN(C4CCCC4)C3)C2=O)cc1	-7.4%[44.1 µM]
COc1ccc(CN2C(=O)CO[C@H]3CN(Cc4c[nH]c5ccccc45)C[C@H]32)cc1	7.94µM*
O=C(C1CCCC1)N1CCn2c(nn(-c3ccncc3)c2=O)C1	-7.4%[44.1 µM]
COC(=O)c1ccc(Cn2c(SCc3ccccc3F)nc3ccncc32)cc1	-16.8%
Cn1nc2n(c1=O)CCC(NC(=O)c1cncc(Br)c1)CC2 (stereo not given)	i
COCCN1CC(CO)C2(CCN(Cc3cccc(Cl)c3)CC2)C1 (stereo not given)	10µM*
Cc1cc(C)n(CCC(=O)NCC2CCN(c3cc(-c4ccccc4)[nH]n3)CC2)n1	11.2µM*
c1coc(-c2ccnc3nc(C4CCC4)nn23)c1	-7.1%
SMILES	Pf Dd2 growth
CC(C)CC(=O)NCC1Cn2cccc2C(=O)N1Cc1ccccc1 (stereo not given)	-1.8%
CN(C)C(=O)N1CCn2c(nnc2-c2cncc(Br)c2)C1	-1.8%
COc1ccc(NC(=O)c2c(NCc3ccc(C)o3)sc3c2CCC(C)C3)cc1 (stereo not given)	8.91µM*
COc1ccc(NC(=O)c2cnc3c(c2)N(C(=O)Cc2cccc(C(F)(F)F)c2)CCC3)cn1	-24.9%
CCOc1ccccc1CN1CCC2(CCN(C(=O)C3CCCC3)CC2)Oc2ccccc21	-16.8%
O=C(NCc1nnc2ccc(-c3ccccc3)nn12)c1ccc[nH]c1=O	-15.1%
C[S+](=O)([O-])N1C[C@H](C(=O)N2CCN(c3ccccn3)CC2)C[C@@H]1c1ccc(F)cc1	i
COc1ccc2c(c1)c(=O)c(C(=O)c1ccc(Cl)cc1)cn2CC(=O)Nc1ccc2c(c1)OCCO2	11.2µM*
COCCN1Cc2ccc(Nc3ccc(OC)cc3)nc2C(C)(C(=O)NCC2CC2)C1 (stereo not given)	i
O=C(NCCC1CCN(C(=O)Nc2cc(F)ccc2F)CC1)C1CCCC1	-15.0%
CC(NC(=O)c1ccc(CSc2nc3ccncc3n2Cc2ccc(F)cc2)cc1)c1ccccc1 (stereo not given)	8.91µM*
C[S+](=O)([O-])N1CC2(CCN(Cc3c[nH]c4ccccc34)CC2)Cc2ccccc21	11.2µM*
O=C(c1ccccc1Cl)N1CCC2(CC1)CC(=O)N(c1ccccc1)c1ccccc1O2	-22.9%
COc1ccc(-c2ccnc(N[C@H]3CO[C@H]4[C@@H]3OC[C@@H]4NC(=O)CC3(CC(=O)O)CCCC3)n2)cc1	-4.4%
CCOc1ccc(NC(=O)c2cc(S(=O)(=O)NC3CCCC3)ccc2F)cc1	-17.6%
CN(Cc1cccnc1)c1nc2c(c(=O)[nH]1)CCN(Cc1ccc(Cl)cc1)CC2	-9.6%[5.79 µM]

Bioassay records: PubChem BioAssay, National Center for Advancing Translational Sciences (NCATS)
